Screening data as filed in PubChem.
In the library only some 4.2% were active in any assay of this set; here they are far more common.
TRPV1 ag: activates the human vanilloid receptor TRPV1; Q8NER1; TRPV1-expressing cells, Fluo-8 calcium influx, agonist mode; activation, % at 8.33 µM; 0.19% of 320,000 active; AID 540275; in the data active = activation above about 80%; inconclusive = between about 30% and that limit; also: 0% is about no effect
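TRPV1-expressing cells were cultured overnight at 35.5C and loaded with Fluo-8 calcium dye for 40 to 90 min at room temperature. After a 10 s baseline, compound was added and calcium influx was read kinetically for 3 min (ex 480/em 520 nm).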
TRPV1 potentiator: potentiators of human vanilloid receptor 1 (TRPV1); 0.02% of 320,000 active; TRPV1-expressing cells, Fluo-8 calcium influx, capsaicin EC20 potentiation; Q8NER1; AID 540277; potentiation, % at 8.33 µM; in the data active = potentiation above about 80%; inconclusive = between about 30% and that limit; also: 0% is about no effect
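TRPV1-expressing cells were cultured overnight at 35.5C and loaded with Fluo-8 calcium dye for 40 to 90 min at room temperature. After a 10 s baseline, compound was added and calcium influx was read kinetically for 3 min (ex 480/em 520 nm).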
D1 agonist: activates the human D1 dopamine receptor; P21728; HEK293 T-REx D1 cells, calcium flux, agonist mode; activation, % at 2 µM; 1% of 360,000 active; AID 504660; in the data active = activation above about 30%; also: 0% is about no effect
Target sequence (P21728 whole entry, looked up): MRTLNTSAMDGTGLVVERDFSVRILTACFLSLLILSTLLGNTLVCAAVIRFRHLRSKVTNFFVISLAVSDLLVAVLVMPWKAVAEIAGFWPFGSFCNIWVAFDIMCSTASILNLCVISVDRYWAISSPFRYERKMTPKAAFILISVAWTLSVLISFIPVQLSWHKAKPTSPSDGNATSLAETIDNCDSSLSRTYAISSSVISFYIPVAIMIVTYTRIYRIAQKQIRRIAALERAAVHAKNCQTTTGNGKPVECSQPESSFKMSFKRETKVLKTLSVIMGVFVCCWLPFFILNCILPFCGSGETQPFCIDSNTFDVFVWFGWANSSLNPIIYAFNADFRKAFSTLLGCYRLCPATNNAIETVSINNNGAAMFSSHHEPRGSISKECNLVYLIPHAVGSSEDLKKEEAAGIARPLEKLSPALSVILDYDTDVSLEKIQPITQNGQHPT
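Agonism was scored from calcium flux recorded over 180 s (1 read/s) after pintool compound addition, following a 10-cycle baseline. Cells were inducible force-coupled HEK293 TREx D1, plated overnight at 30 C and loaded with no-wash calcium dye.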
D1 antagonist: human D1 dopamine receptor antagonism; HEK293 TREx D1 cells, calcium flux, dopamine EC80; hits give low values; 3.2% of 360,000 active; P21728; activity change, negative = inhibition, % at 10 µM; AID 504652; in the data active = activity change below about -30%; also: % is scaled to controls: 0 for no effect and ±100 for the full control effect
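Cells carrying a force-coupled, tetracycline-inducible human D1 receptor report calcium flux. Each well gets a 10 s baseline, compound with 180 s monitoring, then an EC80 dopamine stimulus with a second 180 s kinetic read.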
D1 PAM: potentiators of human D1 dopamine receptor; HEK293 TREx D1 cells, calcium flux, dopamine EC20 potentiation; 0.036% of 360,000 active; potentiation, % at 10 µM; in the data active = potentiation above about 30%; also: 0% is about no effect
Starred values were filed as active, the others as inactive; ? = inconclusive; nt = no result given.

SMILES | TRPV1 ag | TRPV1 potentiator | D1 agonist | D1 antagonist | D1 PAM
CCCCOc1ccccc1C1CC(=O)NC2=C1C(=O)CCC2 (stereo not given) | 3 | 0 | 15 | -48* | -5
CCCCNC(=O)CNC(=S)N(Cc1ccc(C)cc1)Cc1ccco1 | 27 | -26 | 5 | -15 | -4
O=C(Oc1ccc(OC(=O)C2CCC2)cc1)C1CCC1 | 6 | -7 | 2 | -36* | 0
CCOC(=O)N1CCN(S(=O)(=O)c2ccc(C(=O)N(CCN(C)C)c3nc4ccc(Cl)cc4s3)cc2)CC1 | 1 | 6 | 7 | -33* | -11
COc1cc(C2C(=O)N(C3CCC(C)CC3)CC(=O)N2CCc2ccc(Cl)cc2)ccc1OC(C)C (stereo not given) | nt | nt | -4 | 4 | -2
COc1ccc(/C=C/C(=O)OCC(=O)Nc2ccc3[nH]c(=O)[nH]c3c2)cc1OC | -2 | -5 | 2 | -32* | -11
COc1ccc(C(=O)/C=C/C(=O)N(Cc2ccccc2)C(C(=O)NC2CCCCC2)c2ccncc2)c(O)c1 (stereo not given) | ? | 2 | 3 | -10 | -2
Cc1sc(N/N=C/c2cccnc2)nc1-c1ccc(Cl)cc1 | -4 | 14 | -1 | -33* | -10
C(#CCN1CCC(Cc2ccccc2)CC1)COCCOCc1ccccc1 | 7 | -2 | 4 | -35* | -5
Cn1c(=O)c2cc(S(=O)(=O)NC(Cc3ccccc3)C(=O)NCc3ccco3)ccc2n(C)c1=O (stereo not given) | 4 | -17 | 2 | -6 | -4
O=C(/C=C/c1ccccc1)NC(NC(=S)Nc1ccc(Cl)cc1)C(Cl)(Cl)Cl (stereo not given) | 0 | 19 | 6 | -3 | -3
COc1ccc(OC)c(CNC(=O)Cc2ccc(NC(=O)N3CCSc4ncccc43)cc2)c1 | nt | nt | 0 | -17 | -2
COC(/C(=N/O)c1ccc(Cl)cc1)c1ccccc1 (stereo not given) | 7 | -3 | 8 | -38* | -2
Cc1cccc(-c2nc(CN3CCCC(C(=O)N4CCN(c5cc(Cl)ccc5C)CC4)C3)c(C)o2)c1 (stereo not given) | nt | nt | 4 | 1 | -2
Cc1ccc(-n2c(SCC(=O)N3CCOCC3)nc(O)c(Cc3ccccc3)c2=O)cc1 | -5 | 1 | 5 | -31* | -1
C#Cc1ccc(CN2CCC(Oc3cc(C(=O)NC4CC4)ccc3OC)CC2)cc1 | 11 | -1 | 4 | -45* | -11
CCOc1ccccc1NC(=O)COC(=O)c1cn(CC)c2nc(C)ccc2c1=O | nt | nt | 1 | 0 | 0
Cc1ccc(-n2ncc3c(NCCO)ncnc32)cc1Cl | nt | nt | 5 | -39* | -3
CCCCc1nc2cc(C(=O)N3CCCCC3COC)ccc2o1 (stereo not given) | -2 | -14 | 1 | -31* | -7
O=C1N=C(N2CCOCC2)S/C1=C/c1ccc(-c2ccccc2Cl)o1 | ? | -13 | 2 | 4 | 2
CN1CCN(c2oc(COc3ccc(-c4ccccc4)cc3)nc2C#N)CC1 | 7 | 23 | 21 | -35* | -10
Cc1cc2c(s1)c1cnn(Cc3ccc(-n4cncn4)cc3)c(=O)c1n2C | nt | nt | 1 | 5 | -3
O=C(Nc1ccnn1C1CCN(Cc2ccccn2)CC1)c1cccc(F)c1 | 0 | 5 | 2 | -38* | -18
COc1ccc(OC)c(NS(=O)(=O)c2ccc(Br)s2)c1 | 1 | ? | 3 | 10 | -2
CCOC(=O)c1ccc(NC(=O)c2cc3sccc3n2Cc2ccc(Cl)cc2)cc1 | nt | nt | 3 | -25 | -1
SMILES | TRPV1 ag | TRPV1 potentiator | D1 agonist | D1 antagonist | D1 PAM
Cc1cc(C)cc(Cn2ncc3c4sc(C)cc4n(C)c3c2=O)c1 | nt | nt | 2 | -6 | 0
CC(=O)c1nc(N2C(=O)CC(Cc3cc(C)cc(C)c3)C2=O)sc1C (stereo not given) | 0 | 5 | 1 | -15 | -1
c1ccc2c(c1)OCCOCCOCCOCCOCCOc1ccccc1OCCOCCOCCO2 | -4 | 8 | 22 | -36* | -3
CCc1ccccc1NC(=O)COC(=O)c1cn(CC)c2nc(C)ccc2c1=O | nt | nt | 0 | 14 | 1
Cc1cc(C)n(-c2ccc(C(=O)Nc3cccnc3Cl)cc2)n1 | ? | -6 | 5 | -41* | -12
CC(=O)Nc1ccc(S(=O)(=O)N2CCN(c3ccc([N+](=O)[O-])cc3)CC2)cc1 | 2 | -2 | 5 | -35* | -5
Cc1ccccc1NC(=O)CCNC(=O)Cn1ccc2ccccc2c1=O | nt | nt | 3 | -35* | 1
